# Assay outcomes (PubChem BioAssay)
# Shown are actives, neighbours in structure and some others; about 3.3% of the full set was active somewhere.
# eIF4E 4G PPI: inhibitors of eIF4E and eIF4G interaction in translation initiation; hit rate 0.37% among 220,000; inhibition, % at 21.7 µM; P63073+Q04637; TR-FRET eIF4E-eIF4GI(517-606) binding, 2 h;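 note: 0% = full FRET control wells and 100% = background wells lacking eIF4GI fragment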
# Mcl1-Noxa inh: disrupts binding of human Mcl-1 to Noxa peptide. Q07820. TR-FRET Mcl-1/Noxa peptide binding, 2 h. inhibition, % at 21.7 µM. hit rate 1.5% among 220,000;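 active = compounds that cut the protein-peptide binding signal by more than 50% relative to plate controls in a single-dose test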;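 note: His-tagged Mcl-1 with rhodamine Noxa BH3 peptide and terbium anti-His antibody; 0% = Mcl-1 plus Noxa peptide wells and 100% = peptide-only wells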
# Target sequence (Q07820 whole entry, looked up): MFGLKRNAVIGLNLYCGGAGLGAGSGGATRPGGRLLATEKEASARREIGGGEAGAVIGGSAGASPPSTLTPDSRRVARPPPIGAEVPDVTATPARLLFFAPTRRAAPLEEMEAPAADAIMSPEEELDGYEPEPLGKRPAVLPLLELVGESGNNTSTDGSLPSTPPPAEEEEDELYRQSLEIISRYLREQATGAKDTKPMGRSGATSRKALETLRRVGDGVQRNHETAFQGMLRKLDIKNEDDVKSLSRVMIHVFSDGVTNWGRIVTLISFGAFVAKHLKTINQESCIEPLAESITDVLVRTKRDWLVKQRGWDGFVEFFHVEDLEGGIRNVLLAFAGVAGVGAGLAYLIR
# Mcl-1 Bim block: disrupts Bim peptide binding to human Mcl-1; Q07820; inhibition, % at 10 µM; hit rate 0.1% among 190,000; AID 1009; Bead-based flow cytometry, Bim peptide-Mcl-1 binding; in the data active = inhibition above about 40%;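 note: 0% = no compound tracer wells and 100% = peptide blocker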
# Mcl1-Bid inh: disrupts binding of human Mcl-1 to Bid peptide; Q07820; hit rate 0.97% among 220,000; inhibition, % at 21.7 µM; AID 1021; TR-FRET Mcl-1/Bid-Dy647 peptide binding, 1536-well;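 active = compounds that cut the binding signal by more than half at the single screening dose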;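 note: His-tagged Mcl-1 with europium anti-His antibody binding Bid BH3 peptide; 0% = Mcl-1 plus peptide wells and 100% = peptide-only wells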
# 14-3-3 Bad PPI: disrupts binding of bovine 14-3-3 zeta to phospho-Bad peptide. inhibition, % at 21.7 µM. hit rate 0.71% among 220,000. TR-FRET 14-3-3zeta/Dy647-pBad peptide displacement, 1 h;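 active = inhibition above about 70%, limit read from the data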;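 note: 0% = full 14-3-3 plus peptide FRET controls and 100% = background without 14-3-3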
# Target sequence (P63103 whole entry, looked up): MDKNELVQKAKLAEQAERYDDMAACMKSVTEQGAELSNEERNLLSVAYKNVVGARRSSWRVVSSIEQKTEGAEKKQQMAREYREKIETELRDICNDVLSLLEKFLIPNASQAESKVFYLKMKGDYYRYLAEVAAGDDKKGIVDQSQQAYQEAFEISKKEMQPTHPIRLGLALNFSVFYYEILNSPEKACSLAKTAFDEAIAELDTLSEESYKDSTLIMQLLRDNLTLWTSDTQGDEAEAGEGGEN
# p47phox inh: blocks human p47phox regulatory protein of NADPH oxidases | P14598 | p47phox/p22phox peptide binding, fluorescence polarization, 2 h | inhibition, % at 24.7 µM | hit rate 0.53% among 220,000;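 note: 0% = p47phox with labelled peptide and 100% = labelled peptide alone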
# * marks the source's active call; other numbers are inactive results; / = no result shown; [ ] = dose if it differs, or a comment.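 Rule for the calls, unless noted: active = inhibition above about 30% (limit read from the data); inactive = the rest.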
SMILES,eIF4E 4G PPI,Mcl1-Noxa inh,Mcl-1 Bim block,Mcl1-Bid inh,14-3-3 Bad PPI,p47phox inh
CC(C)CCC(O)(CCC(C)C)C(=O)NN1CCCCC1,24.8,6.5,/,-20.0,2.1,-0.2
NS(=O)(=O)c1ccc(CCNC(=O)CSc2nc3ccsc3c(=O)n2CCCCCC(=O)O)cc1,-0.7,10.9,0.0,-3.8,-5.1,4.0
CCn1c(SCc2nc3cc(OC)c(OC)cc3c(=O)[nH]2)nc2ccccc21,-1.3,-6.7,3.0,-50.1,8.1,-11.2
CCN1CCCc2cc(CN(CCN3CCOCC3)C(=S)Nc3ccc(OC)c(OC)c3)ccc21,-2.0,25.1,-1.0,-66.2,3.0,-11.1
O=S(=O)(Nc1cccc(-c2cn3ccsc3n2)c1)c1ccc(F)cc1,-0.5,0.1,-2.0,98.1*,-20.7,-13.2
Cc1nnc2n1NC(c1ccc(Cl)cc1)C(C(=O)N1CCC(C)CC1)S2 (centres undefined),-7.3,2.1,0.0,-30.9,-11.1,2.0
NC(=O)C1CCN(C(=O)CCC(=O)c2ccc(Br)cc2)CC1,4.0,-10.7,0.0,-12.8,-9.1,-10.5
COC(=O)COc1ccc(S(=O)(=O)Nc2ccc3c(c2)OCO3)cc1,55.4*[fluorescence artefact?],9.4,-2.0,-17.9,-11.4,-5.5
CC(=O)c1ccccc1OC(=O)COc1ccc(Cl)cc1C,1.0,7.6,0.0,-6.4,-6.2,-16.3
CC(C)(C)c1cc(CN2CCN(CCO)CC2)cc(C(C)(C)C)c1O,4.1,28.4,-4.0,62.3*,20.6,-8.5
CN(C)c1ccnc2c[cH-]cc12.[Fe].c1ccc(-[c-]2[c-](-c3ccccc3)[c-](-c3ccccc3)[c-](-c3ccccc3)[c-]2-c2ccccc2)cc1 (centres undefined),40.6*,30.1,/,-14.2,50.5,89.7*
COc1ccc(CN2C(=O)c3cccnc3C2Nc2cc(Cl)c(OC)cc2OC)cc1 (centres undefined),-6.1,39.0,-5.0,90.3*,92.2*,-13.4
CC(=O)OC1=C(C#N)Cn2ccc3cccc1c32,31.5*,2.5,-2.0,-33.7,5.9,1.3
CS(=O)(=O)C1=NSC2=NC(=O)/C(=C\c3ccc(-c4ccccc4)o3)C(=N)N21,5.5,14.5,0.0,-13.4,-13.9,-30.4
O=C(CCCC(=O)OCC(Cl)=C(Cl)Cl)Nc1ccccc1,-3.2,8.2,27.0,3.8,-2.6,-3.5
O=C1/C(=C/c2ccccn2)SC(=S)N1N1CCOCC1,-1.5,19.2,/,42.6,6.0,-45.4
O=C(OCn1nnc2ccccc2c1=O)C1CCCCC1,7.2,53.6*,0.0,-16.9,-0.6,-3.8
O=c1n(Cc2ccccc2Cl)nc2n1-c1ccccc1SC2,1.7,6.1,/,-12.4,1.3,-0.7
COc1ccc(CNc2nc(SCc3cc(=O)n4cc(Cl)ccc4n3)nc3ccccc23)cc1,1.1,13.9,-7.0,-16.8,-10.5,-13.9
COC(=O)C1=C(C(=O)OC)C(c2ccc(OC)c(OC)c2)c2sc(=O)[nH]c2S1 (centres undefined),21.4,7.5,2.0,-25.4,-12.8,3.4
Cc1ccc(-n2nc(C)c(Sc3ccccc3[N+](=O)[O-])c2N)cc1,-4.6,9.6,-5.0,-40.8,-17.0,-1.5
COc1ccc(-c2nnc(CSc3nc4ccccc4c(=O)n3CC(C)C)o2)cc1OC,/,-25.7,3.0,1.1,/,36.8*
CC(C)(C)n1cc(S(=O)(=O)c2ccccc2)[nH]c1=O,-1.0,2.5,0.0,-29.5,-15.3,-9.5
O=C(COC(=O)/C=C/c1ccco1)Nc1ccc(F)cc1Cl,7.8,0.2,5.0,-38.2,7.8,-5.1
CCOC(=O)C1CCN(C(=O)c2cc(C)n(C(C)(C)C)n2)CC1,-2.6,5.8,/,-12.4,0.4,-1.1
SMILES,eIF4E 4G PPI,Mcl1-Noxa inh,Mcl-1 Bim block,Mcl1-Bid inh,14-3-3 Bad PPI,p47phox inh
Cc1c(Cc2ccccc2)sc(/N=C/c2c(O)ccc3ccccc23)c1C(N)=O,2.1,31.0,-12.0,53.1*,29.2,-56.7
COc1ccccc1NS(=O)(=O)c1ccc(O)c(NC(=S)NCC2CCCO2)c1 (centres undefined),-2.6,13.0,/,-109.5,2.2,-11.0
O=C(NNc1c2ccccc2nc2ccccc12)c1ccccc1O,13.7,63.6*,-18.0,22.9,2.9,25.2
CC(C)(C)NC(=O)c1ccccc1-c1nc(-c2ccccc2Cl)no1,8.6,-8.6,-1.0,-0.8,-5.5,43.1*
Cc1ccc(C2=NNC(=O)C(P(=O)(c3ccccc3)c3ccccc3)C2)cc1 (centres undefined),-0.2,5.8,-1.0,-8.5,-12.3,4.9
CC(=O)N1CCN(CC(=O)Nc2cc([N+](=O)[O-])ccc2Cl)CC1,4.6,2.1,-1.0,-48.2,-3.0,0.7
CCOC(=O)CSc1nc(C2CC2)cc(-c2ccc(Cl)cc2)c1C#N,-0.1,2.7,-4.0,97.2*,6.0,-7.2
O=C(COC(=O)c1ccc(Br)o1)Nc1ccc(S(=O)(=O)N2CCCC2)cc1,1.2,43.9,-4.0,60.3*,0.4,-20.7
c1ccc2c(c1)ncn2CCCOc1ccc2c(c1)CCC2,3.8,16.6,-5.0,13.9,-12.5,-2.9
COc1ccc(N2Cc3cccc(C(=O)N4CCN(C(=O)c5ccco5)CC4)c3C2=O)cc1,14.3,73.6*,2.0,-26.0,3.2,-20.9
O=C(O)c1ccccc1-c1ccc(/C=c2\sc3nc4cc(Br)cnc4n3c2=O)o1,23.0,90.8*,-2.0,77.5*,36.0,-12.9
CNc1cccccc1=S,10.2,57.9*,0.0,-93.1,14.1,19.2
CCN1CCN(C(c2cccc(OC)c2)c2sc3nc(C)nn3c2O)CC1 (centres undefined),3.0,-5.2,-4.0,-3.0,1.0,-10.8
Cc1cc(-c2cc(-c3ccc(Cl)cc3)nc(N)c2C#N)co1,16.1,66.8*,-3.0,40.6,21.2,-12.4
O=C(CN1CCOCC1)N/N=C/c1ccc(-c2cccc(Cl)c2Cl)o1,3.8,20.8,/,-2.0,77.4*,-11.2
Cc1cc(C)cc(NC(=S)NN)c1,-1.6,1.1,-1.0,-66.1,-0.9,-10.0
O=C(CSc1nnc2c3ccccc3c3ccccc3c2n1)Nc1ccccc1F,-2.1,60.8*,7.0,4.2,5.6,-104.7
COc1cc(OC)c2c(O)c3c(c(-c4c5c(c(O)c6c(OC)cc(OC)cc46)CO[C@@H](C)[C@H]5O)c2c1)[C@H](O)[C@H](C)OC3,20.4,101.5*,-4.0,78.8*,44.1,-120.7
CCn1c(=N)n(CC(=O)c2cccc([N+](=O)[O-])c2)c2ccccc21,-3.1,5.8,0.0,-49.5,74.4*[fluorescence artefact?],0.9
O=C(N/N=C/c1cccn1-c1ccc([N+](=O)[O-])cc1)c1cccnc1,-1.0,25.0,/,-5.6,-2.0,-9.7
C#CCOCCOCCOCCNc1nc(N2CCN(C(=O)[C@H](CCC(=O)O)n3cc(C(N)Cc4ccc(O)cc4)nn3)CC2)nc(N2CCN(C(=O)[C@H](Cc3cc4ccccc4[nH]3)n3cc(C(N)CC(C)C)nn3)CC2)n1 (some centres undefined),0.8,27.1,-4.0,10.7,12.0,3.9
NC(=O)C1CCN(Cc2nc3ccccc3c(=O)[nH]2)CC1,2.2,-14.4,2.0,-29.1,8.9,33.5*
